Source: PubChem
The entries come from a sample that favours hits as a whole.
TTR transcr act = activators of transthyretin transcription | SH-SY5Y TTR promoter Gaussia luciferase, luminescence; 100% = recombinant luciferase protein wells | activation, % at 16.7 µM | 92,000 compounds, 1.3% hits | AID 1117267;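 active = activation above the mean of all tested compounds plus 3 SD, cut at about 9.5% in these data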;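 also: cells exposed to compounds for one day before reading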
HuH7 TTR inh = counter-screen for TTR activators: TTR transcription inhibitors in HuH7 cells; shares compounds with TTR transcr act; HuH7 TTR promoter-Gaussia luciferase reporter, luminescence; inhibition, % at 16.7 µM; 1,100 compounds, 4% hits; AID 1117279;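 active = average inhibition above the solvent-only control wells' mean plus 3 SD, cut at about 15% in these data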;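 also: inhibitors lower well luminescence so higher value means more inhibition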
TTR act confirm = human TTR transcription activation, confirmation | shares compounds with TTR transcr act | SHSY5Y TTR promoter Gaussia luciferase, luminescence; 100% = purified Lucia enzyme wells, no cells | activation, % at 16.7 µM | 1,100 tested, under 10 active | AID 1117280;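 active = mean activation above a set limit taken from the earlier primary screen, cut at about 11% in these data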
Each line names hits and unclear results; the compound was inactive in the other large screens (follow-up assays come after a bar, where shown).

Cc1ccc(NC(=O)CSc2nnc(NC(=O)c3ccco3)s2)cc1	none
CCOC(=O)C1CCCCN1C(=O)[C@@H]1CC=C[C@@H]2CCN(c3ccccc3)C(=O)[C@@H]21 (stereo not given in full)	none
O=C(NCCc1ccccc1)OCc1cn(-c2ccc(F)c(F)c2)nn1	none
CCN(c1ccccc1)S(=O)(=O)c1ccc(C(=O)NCCc2ccc(S(N)(=O)=O)cc2)cc1	none
CC(C)(C)CC(=O)Nc1cc2c3c(c1)CC(=O)N3CCC2	none
C[C@@H]1CCCN1c1ccc2c(c1)OCCCN(C1CC1)S2(=O)=O	none
CC(C)(C)OC(=O)NCCc1nnc(SCc2ccccc2)o1	none
COCCOC(=O)C1=C(C)Nc2ncnn2C1c1ccco1 (stereo not given)	TTR transcr act 13 | HuH7 TTR inh inactive | TTR act confirm inactive
C[C@H]1[C@@H](OC(=O)NCc2cccnc2)CC[C@@]23CCCN2C(=O)CCC[C@@H]13	none
CC1=NN(c2ccccc2)C(=O)/C1=C/c1cn(C)c2ccccc12	none
CCN1CCCCC(NC(C)=O)C1=O (stereo not given)	none
COc1ccc(-c2[nH]c(-c3ccc(C)cc3)nc2SCC(=O)Nc2nccs2)cc1	TTR transcr act 10.4 | HuH7 TTR inh inactive | TTR act confirm inactive
CCOc1ccccc1NC(=O)CN(C)S(=O)(=O)c1ccc2[nH]c(=O)oc2c1	TTR transcr act 12.4 | HuH7 TTR inh inactive | TTR act confirm inactive
COC(=O)c1cc(-c2ccc(C)cc2)c(=O)n2c1CCC2	none
Cn1c(=O)cc(OCCCC(=O)Nc2cc(Br)ccn2)c2ccccc21	none
Cc1ccccc1NC(=O)CCCSc1nc2ccccc2s1	TTR transcr act 12 | HuH7 TTR inh inactive | TTR act confirm inactive
CCN(CC)CCN1CCN(c2cncc(-c3ccc4ccccc4c3)n2)CC1	none
O=C(CCc1ccc(O)cc1)c1c(O)cc(O)cc1O	none
O=C(O)Cc1n[nH]c(=O)c2ccccc12	none
Cc1cc(C)c(C#N)c(SCC(=O)N2CCN(Cc3ccccc3)CC2)n1	none
COC(=O)[C@]12C[C@H](CC(=O)N3CCN(C(=O)c4ccco4)CC3)C(=O)N(Cc3ccco3)C1=C[C@H](COCc1ccccc1)O[C@@H]2C	none
Clc1ccc(CNc2ccc3nnc(-c4ccccc4)n3n2)cc1	none
CCC(CO)Oc1cc(NCc2cc(C)cc(C)c2)c2ncn(C(C)C)c2c1 (stereo not given)	TTR transcr act 11 | HuH7 TTR inh inactive | TTR act confirm inactive
CC1CCN(C(=S)c2cn(Cc3cccc(F)c3)c3ccccc23)CC1	TTR transcr act 10 | HuH7 TTR inh inactive | TTR act confirm inactive
CCOC(=O)C(Cc1ccccc1)P(=O)(OCC)OCC (stereo not given)	none
Cc1cc(Br)cc2c1N(C)C(=O)C2(c1ccc(O)cc1)c1ccc(O)cc1	TTR transcr act 47 | HuH7 TTR inh inactive | TTR act confirm inactive
Cn1nnnc1SC1CC(=O)N(c2ccccc2)C1=O (stereo not given)	none
CN1CCN(C(=O)c2ccc(Cl)c(S(=O)(=O)N3CCCCC3)c2)CC1	none
CN(C)CCCNC(=O)c1cc2sc3ccccc3c2s1	none
CC(=O)N(C)c1cccc([N+](=O)[O-])c1	none
Cc1cccc(OC2CCN(Cc3c(C(=O)N4CCCC4)nc4ccccn34)CC2)c1	none
CC1(C)CC(=O)C=C(c2ccc(COC(=O)C3CC3)cc2)C1=O	none
CC(C)CN1CCNC(=O)C1CC(=O)NCCc1cnn(-c2ccccc2)c1 (stereo not given)	TTR transcr act 13 | HuH7 TTR inh inactive | TTR act confirm inactive
O=C(O)c1cc(N2CCCC2)ccn1	none
Cc1ccc(NC(=O)CC2SC(=NC3CCCCC3)NC2=O)cc1 (stereo not given)	none
Cc1ccc(C)c(NC(=O)Cc2coc3cc4c(cc23)CCC4)c1	none
C=CCN(C(=O)[C@@H](C)[C@@H](O)c1ccc(Cl)cc1)c1ccccc1	none
CC(=NCCc1ccccc1)C1=C(O)COC1=O	TTR transcr act 13 | HuH7 TTR inh inactive | TTR act confirm inactive
O=C(NCc1ccc(F)cc1)c1cc(-c2ccncc2)nc2ccccc12	none
Cc1ccc(NS(=O)(=O)c2cccc(C(=O)O)c2)cc1S(=O)(=O)N1CCCCC1	none
Cc1nn(C(C)C(=O)NCC2CCCO2)c(C)c1[N+](=O)[O-] (stereo not given)	none
COc1ccc(Nc2nc(Cl)nc(Nc3ccc(OC)cc3)n2)cc1	none
CN(C)C=Nc1nonc1-c1ncn[nH]1	none
COc1ccc(-c2c(C(=O)c3ccccc3)[nH]c(N)c2C(=O)c2ccc(Br)cc2)cc1OC	none
CCC(=O)Oc1ccc2ccccc2c1CNC(=O)c1ccccc1	none
CC(=O)OCC(=O)C1(O)CCC2C3CC(F)C4=CC(=O)CCC4(C)C3C(O)CC21C (stereo not given)	none
COc1ccc(CN2C(=O)C(CC(=O)NCc3cccc4ccccc34)CC(C(=O)N(C(C)C)C(C)C)=C2C)cc1 (stereo not given)	none
CCOC(=O)c1c(C)nc(-c2ccccc2)nc1NC(=O)CC	none
CN(C(=O)c1ccc(S(=O)(=O)N2CCCC2)cc1)C1CCS(=O)(=O)C1 (stereo not given)	none
CCCCCCCCN1C(=O)[C@@H](CC(=O)N2CCC(c3ccccc3)CC2)C[C@@]2(C(=O)OC)C1=C[C@H](COCc1ccccc1)O[C@@H]2C	none
Cc1ccc(S(=O)(=O)N(C)C[C@@H]2Oc3ccc(NC(=O)Cn4cnnn4)cc3C(=O)N([C@@H](C)CO)C[C@H]2C)cc1	TTR transcr act 21 | HuH7 TTR inh inactive | TTR act confirm inactive
COC(=O)c1ccc(NC(=O)CCN2CCN(CCC(=O)Nc3ccc(C(=O)OC)cc3)CC2)cc1	none
CC(C)C[C@H](NC1(C(=O)NC2CCCCC2)CCC1)C(=O)NCC(c1ccccc1)c1ccccc1	none
Cc1cc(O)cc2c1C(=O)/C(=C/c1ccco1)O2	none
CCC(CO)Oc1cc(NCc2ccc(F)cc2)c2ncn(C(C)C)c2c1 (stereo not given)	none
Cc1ccc(-c2nc3ncccn3c2NC(=O)c2ccccc2)cc1	none
Cc1ccccc1Nc1nc2ccccc2n1C(C)C	none
FC(F)(F)c1cc(CNC2CCC23CCCCC3)ccc1Cl (stereo not given)	none
Nc1cccc(NP(=O)(c2ccccc2)c2ccccc2)c1	none
Cc1ccc(S(=O)(=O)N2[C@H](C(C)C)[C@H]3[C@H]4C(=O)N(c5ccccc5)C(=O)[C@H]4CC(=O)[C@H]3[C@@H]2c2ccccc2)cc1	none
CCOC(=O)C(Cc1ccc(O)cc1)NC(=O)CNC(=O)C(CC(C)C)NC(=O)OC(C)(C)C (stereo not given)	TTR transcr act 30 | HuH7 TTR inh inactive | TTR act confirm inactive
COCCCN1C(=O)C(CC(=O)NCCCN(C)C)CC(C(=O)N2CCOCC2)=C1C (stereo not given)	none
COCCSc1ccccc1C(=O)N1CCN(c2ccccc2)CC1	none
CCOc1ccc(N=C2SCC(=O)N2CC)cc1	TTR transcr act 18 | HuH7 TTR inh inactive | TTR act confirm inactive
Cc1nc2cc(F)ccc2n1C1CCN(C(=O)c2c(F)cccc2F)CC1	none
C=CCC[C@@H](Cc1ccc(F)cc1)C(=O)OC[C@@H](Cc1ccccc1)NC(=O)[C@H](CC=C)CC(=O)NCCO	none
Cc1ccccc1NC(=O)/C(=C\c1cccs1)NC(=O)c1ccco1	none
Cc1cc(C(=O)C(C)OC(=O)c2ccc(NC(=O)CC#N)cc2)c(C)n1-c1ccc(OC(F)F)cc1 (stereo not given)	none
CCC(C)CCN1CCN=C1Nc1ccccc1 (stereo not given)	none
CN1CCN(c2ccc(Cl)cc2NC(=O)/C=C/c2cccc(F)c2)CC1	none
O=C(NCC1CCCO1)c1ccccc1NS(=O)(=O)c1cc([N+](=O)[O-])ccc1Cl (stereo not given)	none
